In the supplement of paper PMC11732987, “Enantioselective OTUD7B fragment discovery through chemoproteomics screening and high-throughput optimisation” (Communications Chemistry, 2025):

Legend:
Experiment in all cases: log2 ratio of Biotin-Ahx-Ub-VS probe labelling (fragment/DMSO); higher = less target engagement (more negative = stronger competition), active = hit call of the paper (q ≤ 0.05, log2 ratio ≤ -1)
Details in all cases: compound concentration: 200 uM; treatment time: 3 h
[1] = molecular target: T1, OTUD6B (UniProt Q8N6M0)
T1 sequence (whole entry): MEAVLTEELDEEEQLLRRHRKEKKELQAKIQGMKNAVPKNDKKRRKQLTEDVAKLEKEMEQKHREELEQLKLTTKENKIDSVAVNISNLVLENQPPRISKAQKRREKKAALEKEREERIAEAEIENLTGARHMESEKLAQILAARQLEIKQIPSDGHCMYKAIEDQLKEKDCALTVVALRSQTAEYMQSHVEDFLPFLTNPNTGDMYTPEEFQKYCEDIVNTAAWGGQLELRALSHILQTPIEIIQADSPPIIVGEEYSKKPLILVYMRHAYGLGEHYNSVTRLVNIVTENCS
How it was run: (§1)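 Average log2 ratios of fragment over vehicle were obtained by unpaired t-test from global-median-normalised Spectronaut label-free quantities. Proteins with ≥2 unique peptides were included. HEK293T lysate (495 µg per sample) was treated in triplicate with fragment at 200 µM or vehicle for 3 h, then with Biotin-Ahx-Ub-VS at 0.5 µM final for 1 h, and labelled DUBs were NeutrAvidin-enriched and run by diaPASEF LC-MS/MS.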

[2] = molecular target: T2, OTUD7B (UniProt Q6GQQ9)
T2 sequence (whole entry): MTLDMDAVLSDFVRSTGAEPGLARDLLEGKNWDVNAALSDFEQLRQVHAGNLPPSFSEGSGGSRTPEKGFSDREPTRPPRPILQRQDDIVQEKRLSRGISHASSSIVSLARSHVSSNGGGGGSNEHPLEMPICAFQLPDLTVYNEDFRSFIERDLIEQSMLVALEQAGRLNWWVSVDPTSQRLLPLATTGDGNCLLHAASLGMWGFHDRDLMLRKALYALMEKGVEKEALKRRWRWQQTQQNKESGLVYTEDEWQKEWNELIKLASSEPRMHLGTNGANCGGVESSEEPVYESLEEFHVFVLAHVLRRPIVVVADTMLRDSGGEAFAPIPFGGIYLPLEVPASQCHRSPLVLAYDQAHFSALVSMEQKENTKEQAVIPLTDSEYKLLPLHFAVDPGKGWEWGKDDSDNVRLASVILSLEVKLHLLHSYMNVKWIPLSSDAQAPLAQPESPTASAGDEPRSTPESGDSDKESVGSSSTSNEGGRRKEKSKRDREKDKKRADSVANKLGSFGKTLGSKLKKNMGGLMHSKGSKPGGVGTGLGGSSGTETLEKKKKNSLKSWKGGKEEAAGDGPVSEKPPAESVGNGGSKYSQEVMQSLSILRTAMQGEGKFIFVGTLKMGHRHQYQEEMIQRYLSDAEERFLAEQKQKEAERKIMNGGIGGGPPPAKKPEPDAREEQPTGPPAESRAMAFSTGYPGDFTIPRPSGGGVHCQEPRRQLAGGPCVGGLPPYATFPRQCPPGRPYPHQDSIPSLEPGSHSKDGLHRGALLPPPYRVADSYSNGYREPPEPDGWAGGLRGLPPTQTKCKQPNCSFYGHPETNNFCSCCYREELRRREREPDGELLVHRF
How it was run: as §1

[3] = molecular target: PRPF8 (UniProt Q6P2Q9)
How it was run: as §1

[4] = molecular target: T3, PSMD7 (UniProt P51665)
T3 sequence (whole entry): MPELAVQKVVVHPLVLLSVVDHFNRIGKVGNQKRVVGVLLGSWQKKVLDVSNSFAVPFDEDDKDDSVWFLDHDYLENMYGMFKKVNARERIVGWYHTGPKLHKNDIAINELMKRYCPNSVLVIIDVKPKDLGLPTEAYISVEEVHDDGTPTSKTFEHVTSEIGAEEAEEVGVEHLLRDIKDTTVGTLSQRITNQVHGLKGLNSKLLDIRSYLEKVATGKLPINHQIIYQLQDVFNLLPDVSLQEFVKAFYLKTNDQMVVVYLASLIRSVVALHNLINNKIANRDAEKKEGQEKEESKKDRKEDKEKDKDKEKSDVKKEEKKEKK
How it was run: as §1

[5] = molecular target: UCHL1 (UniProt P09936)
How it was run: as §1

[6] = molecular target: T4, UCHL3 (UniProt P15374)
T4 sequence (whole entry): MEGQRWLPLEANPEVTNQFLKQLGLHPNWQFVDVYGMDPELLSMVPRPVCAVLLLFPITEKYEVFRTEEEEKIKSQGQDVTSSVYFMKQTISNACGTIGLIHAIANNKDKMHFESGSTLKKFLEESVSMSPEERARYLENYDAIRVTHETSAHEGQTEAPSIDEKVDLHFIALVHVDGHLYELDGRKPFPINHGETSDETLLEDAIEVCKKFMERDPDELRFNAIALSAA
How it was run: as §1

[7] = molecular target: T5, UCHL5 (UniProt Q9Y5K5)
T5 sequence (whole entry): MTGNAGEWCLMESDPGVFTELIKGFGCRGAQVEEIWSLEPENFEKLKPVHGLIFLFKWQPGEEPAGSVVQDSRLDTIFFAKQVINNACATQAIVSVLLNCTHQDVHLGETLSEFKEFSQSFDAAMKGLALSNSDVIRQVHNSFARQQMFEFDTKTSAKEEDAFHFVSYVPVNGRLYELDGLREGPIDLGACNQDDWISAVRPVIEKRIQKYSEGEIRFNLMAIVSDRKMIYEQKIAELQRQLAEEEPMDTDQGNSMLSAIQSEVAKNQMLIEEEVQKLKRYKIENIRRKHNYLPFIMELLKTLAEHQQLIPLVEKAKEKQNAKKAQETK
How it was run: as §1

[8] = molecular target: USP10 (UniProt Q14694)
How it was run: as §1

[9] = molecular target: T6, USP15 (UniProt Q9Y4E8)
T6 sequence (whole entry): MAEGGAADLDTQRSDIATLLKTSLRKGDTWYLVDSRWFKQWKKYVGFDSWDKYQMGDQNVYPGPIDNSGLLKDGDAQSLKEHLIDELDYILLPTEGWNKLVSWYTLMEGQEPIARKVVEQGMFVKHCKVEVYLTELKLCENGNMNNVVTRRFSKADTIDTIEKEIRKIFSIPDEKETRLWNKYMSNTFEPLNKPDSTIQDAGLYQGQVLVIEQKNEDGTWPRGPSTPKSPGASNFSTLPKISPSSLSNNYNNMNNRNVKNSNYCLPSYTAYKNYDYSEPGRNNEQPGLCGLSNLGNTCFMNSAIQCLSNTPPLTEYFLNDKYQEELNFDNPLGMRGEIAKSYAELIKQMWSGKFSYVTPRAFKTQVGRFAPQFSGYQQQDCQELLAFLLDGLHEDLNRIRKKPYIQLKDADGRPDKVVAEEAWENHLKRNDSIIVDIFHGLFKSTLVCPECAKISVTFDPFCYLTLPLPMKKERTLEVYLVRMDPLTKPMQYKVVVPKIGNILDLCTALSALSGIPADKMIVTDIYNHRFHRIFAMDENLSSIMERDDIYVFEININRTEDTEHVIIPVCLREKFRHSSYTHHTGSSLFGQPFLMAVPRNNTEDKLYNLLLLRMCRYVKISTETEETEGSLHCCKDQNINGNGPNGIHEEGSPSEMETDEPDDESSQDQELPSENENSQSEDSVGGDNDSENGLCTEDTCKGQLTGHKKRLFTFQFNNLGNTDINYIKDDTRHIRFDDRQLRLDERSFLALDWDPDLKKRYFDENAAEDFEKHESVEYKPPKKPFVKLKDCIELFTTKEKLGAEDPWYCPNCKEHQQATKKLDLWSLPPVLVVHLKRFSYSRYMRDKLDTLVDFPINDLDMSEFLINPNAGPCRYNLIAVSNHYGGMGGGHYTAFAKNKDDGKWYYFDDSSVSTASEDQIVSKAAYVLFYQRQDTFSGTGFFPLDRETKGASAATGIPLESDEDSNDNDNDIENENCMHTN
How it was run: as §1

[10] = molecular target: USP16 (UniProt Q9Y5T5)
How it was run: as §1

Measured: log2 ratio of Biotin-Ahx-Ub-VS probe labelling

USP16, sequence (Q9Y5T5 whole entry, looked up): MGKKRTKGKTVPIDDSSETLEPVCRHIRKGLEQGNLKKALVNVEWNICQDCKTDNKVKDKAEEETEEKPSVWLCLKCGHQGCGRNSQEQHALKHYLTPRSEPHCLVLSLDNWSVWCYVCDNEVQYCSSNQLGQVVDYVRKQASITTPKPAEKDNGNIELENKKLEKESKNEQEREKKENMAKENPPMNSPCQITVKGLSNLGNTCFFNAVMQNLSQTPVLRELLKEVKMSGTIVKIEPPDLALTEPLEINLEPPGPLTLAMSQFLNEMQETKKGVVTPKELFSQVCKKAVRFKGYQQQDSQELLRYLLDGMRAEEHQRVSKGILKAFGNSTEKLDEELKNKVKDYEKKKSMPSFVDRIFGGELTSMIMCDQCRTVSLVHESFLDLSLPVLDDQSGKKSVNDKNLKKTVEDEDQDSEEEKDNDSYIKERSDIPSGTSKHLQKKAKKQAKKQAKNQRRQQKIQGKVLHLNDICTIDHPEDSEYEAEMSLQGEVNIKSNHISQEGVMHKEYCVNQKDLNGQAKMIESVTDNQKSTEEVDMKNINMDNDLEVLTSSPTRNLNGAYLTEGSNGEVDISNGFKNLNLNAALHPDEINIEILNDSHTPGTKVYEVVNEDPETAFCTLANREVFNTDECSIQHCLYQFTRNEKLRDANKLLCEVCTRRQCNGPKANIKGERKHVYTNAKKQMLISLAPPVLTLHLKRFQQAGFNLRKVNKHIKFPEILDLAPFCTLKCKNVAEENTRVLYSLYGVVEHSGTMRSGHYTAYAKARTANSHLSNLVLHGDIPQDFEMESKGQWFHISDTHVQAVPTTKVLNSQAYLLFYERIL
USP10, sequence (Q14694 whole entry): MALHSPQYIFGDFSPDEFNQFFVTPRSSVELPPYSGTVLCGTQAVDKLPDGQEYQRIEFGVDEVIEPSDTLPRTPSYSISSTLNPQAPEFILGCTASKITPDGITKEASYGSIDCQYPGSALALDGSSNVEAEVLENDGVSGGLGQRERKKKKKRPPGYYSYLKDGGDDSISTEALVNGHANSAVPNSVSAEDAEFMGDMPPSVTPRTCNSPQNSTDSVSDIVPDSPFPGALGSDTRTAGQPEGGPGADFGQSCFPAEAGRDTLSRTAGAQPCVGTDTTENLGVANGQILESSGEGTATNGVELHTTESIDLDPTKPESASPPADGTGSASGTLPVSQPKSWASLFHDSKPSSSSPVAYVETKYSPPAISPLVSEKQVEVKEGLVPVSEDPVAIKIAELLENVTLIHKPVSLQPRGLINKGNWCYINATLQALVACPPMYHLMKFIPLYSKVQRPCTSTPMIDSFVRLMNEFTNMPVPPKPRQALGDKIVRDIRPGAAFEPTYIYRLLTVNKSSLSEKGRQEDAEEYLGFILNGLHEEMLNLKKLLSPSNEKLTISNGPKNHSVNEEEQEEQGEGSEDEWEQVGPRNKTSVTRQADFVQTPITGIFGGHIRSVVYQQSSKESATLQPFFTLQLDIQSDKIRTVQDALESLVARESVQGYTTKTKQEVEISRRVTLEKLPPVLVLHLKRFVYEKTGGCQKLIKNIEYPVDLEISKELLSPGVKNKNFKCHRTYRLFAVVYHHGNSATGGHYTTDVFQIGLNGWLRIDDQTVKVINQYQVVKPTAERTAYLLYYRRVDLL
UCHL1, sequence (P09936 whole entry, looked up): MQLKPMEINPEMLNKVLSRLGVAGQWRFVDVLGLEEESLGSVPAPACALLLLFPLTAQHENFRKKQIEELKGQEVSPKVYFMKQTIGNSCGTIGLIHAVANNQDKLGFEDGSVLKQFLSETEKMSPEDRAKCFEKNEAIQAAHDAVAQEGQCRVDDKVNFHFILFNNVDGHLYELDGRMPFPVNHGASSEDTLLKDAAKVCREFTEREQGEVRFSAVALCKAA

Cc1cnc2[nH]cc(CCNC(=O)CCl)c2c1
inactive: [1] 0.00839 | [2] -0.562 | [3] -0.0916 | [4] -0.297 | [5] -0.85 | [6] 0.0619 | [7] -0.065 | [8] -0.0977 | [9] -0.336 | [10] 0.0147
